A word on the inhibition: it is the change of the read-out against control, counted positive when it falls.

The structures appear in SMILES notation. The whole screen tested about 2,500 compounds, of which about 1,100 (44%) were called active. So high a share suggests a set chosen from earlier hits. Some of the results follow. Unmarked numbers belong to inactive results.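 How the source made its calls: active means inhibition above 50% at 4 µM in the single-point screen; inactive means inhibition of 50% or less.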

A short description of the test: blockers of TNF-a NF-kB luciferase induction – cell-based, HEK293T NF-kB-Luc, luminescence, selectivity assay for NOD1/NOD2 signaling inhibitor project, primary screen (AID 1852). The settings on record: TNF-a induced, 14 h, at 4 µM, active compounds read high.
Take `CC(C)(C)C1CCC2(CC1)C(C#N)=C(SCC(=O)Nc1ccccc1)NC(=O)C2C#N` (centres undefined): the inhibition is 79% (active).
As for `Cc1cc(C)c(S(=O)(=O)/N=C2\C=C(NS(=O)(=O)c3ccccc3)C(=O)c3ccccc32)c(C)c1`, the figure is 94.9% (active); as for `O=[N+]([O-])c1cc(-c2nc3nc4ccccc4nc3n2CCc2ccccc2)cc([N+](=O)[O-])c1`, -12.4%.
On to `Cc1ccc([N+](=O)[O-])cc1N=Nc1c(-c2ccc([N+](=O)[O-])cc2)[nH]n(C(N)=S)c1=O`, for which the inhibition is 80.4% (active).
With `CCCCCCCCC[n+]1cccc2c3ccccc3ccc21`, the inhibition was 83.9% (active).
The same measure for `C=C(C(=O)c1ccccc1)C(C(=C)C(=O)c1ccccc1)c1ccc(OC)cc1`: 62.5% (active); for `CCSc1nnc(Cc2cc(=O)[nH]c(=O)[nH]2)n1-c1cc(C)ccc1C`: 16.9%.
As for `c1ccc(CCCNc2ncccn2)cc1`, the figure is 19%; as for `CC(C)Cn1c(N)c(C(=O)COC(=O)CC23CC4CC(CC(C4)C2)C3)c(=O)n(C)c1=O`, 26.6%; as for `N#CC(C#N)=C(Nc1ccc(F)cc1)SCc1cccc(F)c1`, 81.7% (active).
For `O=C(C(Cl)Cl)N1c2ccccc2OCC1c1ccccc1` (centres undefined), the inhibition was 37.8%.
Consider `CCCCCCCCCn1c2c(c(=N)c3c1CCC3)CCCC2`, for which the inhibition is 91.2% (active).
Consider `Cc1ccccc1CS(=O)(=O)c1nnc([C@H](CC(C)C)NC(=O)OC(C)(C)C)o1`, for which the inhibition is 35%.
For `COc1cccc(-c2nnc3n2N=C(C(C)(C)C)CS3)c1`, the inhibition was 96.3% (active).
As for `Oc1ccc(/C=N/Nc2nc(-c3ccccc3F)nc3ccccc23)c(O)c1`, the inhibition is 68.2% (active).
Take `CS(=O)(=O)c1ccc(C(=O)OCc2nnc(-c3ccccc3)o2)cc1[N+](=O)[O-]`: the inhibition is 38.9%.
The same measure for `OCCCNc1nccc(-c2cc(Nc3cccc(Cl)c3)ncn2)n1`: 98.2% (active); for `O=c1[nH]c(=O)n(Cc2ccco2)c2c1C(C(F)(F)F)(C(F)(F)F)N=C(c1ccc(F)cc1)N2`: 90.9% (active).
On to `CCCN(CC(=O)Nc1ccccc1C)C(=O)CCl`, for which the inhibition was 93.3% (active).
Take `C=CC[n+]1ccc(/C=C2\C=Cc3cc(C)ccc3N2CC)c2ccccc21`: the inhibition was 84.9% (active).
In the case of `O=C(CCc1nnc(-c2ccc(-c3ccccc3)cc2)o1)N1CCCCC1`, the inhibition is -6.8%.
With `CC(C)Cn1c(N2CCN(C(=O)/C=C/c3ccccc3)CC2)nc2ccccc21`, the inhibition was 0.5%.
With `O=C(Oc1cc2oc(=O)cc(-c3ccccc3)c2cc1Cl)C1CCCCC1`, the inhibition is 77.6% (active).
Take `O=C(N/N=C(\c1ccccc1)c1cccnc1)c1cccc(F)c1`: the inhibition is 102% (active).
The same measure for `CCc1nnc(NC(=O)c2ccc(Cl)c(S(=O)(=O)N3CCc4ccccc4C3)c2)s1`: 31.8%; for `O=C(CN1CCOCC1)Nc1nc(-c2ccc3c(c2)CCN3S(=O)(=O)c2ccccc2)cs1`: -1%.
As for `COC(=O)c1ccc(Nc2c([N+](=O)[O-])c(=O)oc3ccccc23)cc1`, the figure is 99.5% (active); as for `N#Cc1ccc(Cl)cc1NC(=O)CSc1nc2nc(-c3cccs3)cc(C(F)(F)F)c2c(=O)[nH]1`, 46.8%.
As for `COc1ccccc1-c1cc(C(F)(F)F)nc(S(=O)(=O)CCCC(=O)N2CCOCC2)n1`, the figure is 51.1% (active); as for `COc1ccc(CCNc2ncnc3c2oc2ccccc23)cc1OC`, 54.8% (active).
With `CN(C)c1ccc(-c2noc(C3CCN(S(=O)(=O)c4cccc(Cl)c4)CC3)n2)cc1`, the inhibition is 31%.
As for `COc1ccc(NS(=O)(=O)c2ccc(-c3cnc(C4CC4)o3)cc2)cc1OC`, the figure is 38.9%; as for `N#CC1=C(N)C(C#N)(C#N)C(c2cccnc2)C2CC(c3ccccc3)CC=C12` (centres undefined), 83.6% (active); as for `O=C(N/N=C/c1cccs1)c1n[nH]c2c1CCCC2`, 1.7%.
Consider `Cc1nc2cc(N3CCN(C)CC3)c(NC(=O)Cc3ccccc3)cc2c(=O)n1Cc1ccccc1`, for which the inhibition was -21.7%.
`Cc1ccc(C)c(-n2[nH]c3c4c(ccc3c2=O)C(=O)c2ccccc2C4=O)c1`: the inhibition is 58.4% (active).
In the case of `Cn1c(=O)c([N+](=O)[O-])c(N2CCN(Cc3ccc4c(c3)OCO4)CC2)c2ccccc21`, the inhibition was 18.3%.
As for `CC(C)(C)c1ccc(C(=O)Nc2sc3c(c2C(=O)O)CCC3)cc1`, the figure is -51.1%; as for `CC(=O)c1c(O)c(C)c(O)c2c1OC1=CC(=O)C(C(C)=O)C(=O)[C@@]12C` (some centres undefined), 80.3% (active); as for `COc1ccccc1[C@@H]1C(c2cccc(C)c2)=NN(c2ccccc2)[C@H]1C(=O)N1CCOC1=O`, -11.7%.
The same measure for `CN(C)S(=O)(=O)N1CCC(Oc2cccc(C(=O)NC3CCCCCC3)c2)CC1`: 54% (active); for `O=C1NC(=O)/C(=C/c2ccccc2OCc2ccccc2)S1`: 16.2%.
The same measure for `COc1ccc(CNc2nc3c(c(=O)n(Cc4ccc(Br)cc4)c(=O)n3C)n2C)cc1`: 15.5%; for `O=C(N/N=C/c1ccccn1)c1cc(-c2ccc(Cl)cc2)nc2ccccc12`: 104% (active).
Take `Oc1c(C(c2ccc(Cl)cc2)N2CCCC2)cc(Cl)c2cccnc12` (centres undefined): the inhibition is 20%.
As for `CN(Cc1cccnc1)C(=O)c1cc(COc2ccc3ncccc3c2)on1`, the figure is 42.9%.
Turning to `Cc1cccc(NC2=C/C(=N/S(=O)(=O)c3cccs3)c3ccccc3C2=O)c1`, the inhibition is 63.9% (active).
As for `CCc1ccn2cc(-c3ccc4c(c3)OCO4)nc2c1`, the figure is 23%.
The same measure for `CS(=O)(=O)C1=NN2C(=N)/C(=C\c3ccc(OCCOc4ccccc4)cc3)C(=O)N=C2S1`: -28.3%.
Take `Cc1ccc(C(=O)Nc2ccccc2-c2ccccc2)cc1[N+](=O)[O-]`: the inhibition is 75.4% (active).
The same measure for `Cc1ccc(S(=O)(=O)Nc2cc(C)c(O)cc2C)cc1`: 29.5%; for `Cc1ccc(-n2c(O)c(/C=C3/C(c4ccccc4)=Nc4ccccc43)c(=O)[nH]c2=O)cc1`: 28.1%; for `O=C(NCCCSc1ccccc1)c1cc(Cl)ccc1O`: 80.1% (active).
For the compound `Cc1ccc(NCC(=O)N/N=C\c2ccc([N+](=O)[O-])o2)cc1`, the inhibition is 35.7%.
As for `CCCCn1c(SCC(=O)Nc2nnc(CC)s2)nc2c1c(=O)n(C)c(=O)n2C`, the figure is 51.6% (active); as for `O=C(Nc1ccc(S(=O)(=O)Nc2ccc(F)cc2)cc1)c1ccc(CN2CCOCC2)cc1`, 61.1% (active); as for `COc1ccc(CN(C)S(=O)(=O)c2nnc(NC(=O)c3cccc(F)c3)s2)cc1`, 29.9%.
As for `COc1ccc(Oc2ccccc2/C=N/O)cc1`, the figure is 81.6% (active); as for `O=C(N/N=C\c1c(O)ccc2ccccc12)c1ccc(O)cc1`, 69.4% (active); as for `CN(C)S(=O)(=O)c1cccc(CSCc2cccc(S(=O)(=O)N(C)C)c2)c1`, 42.8%.
The same measure for `CC(C)C[C@H](NC(=O)c1nc[nH]c1C(=O)N(C)Cc1ccccc1)C(=O)OC(C)(C)C`: 26.1%; for `c1ccc2c(c1)oc1c(Nc3ccc(CN4CCOCC4)cc3)ncnc12`: 4.6%; for `CCC(=O)NC(/C=C/c1ccccc1)c1cc([N+](=O)[O-])c2cccnc2c1O` (centres undefined): 81.6% (active).
For `CC1CCc2c(sc(NC(=O)c3cccs3)c2C(=O)O)C1` (centres undefined), the inhibition is -35.7%.
For `Cc1oc(-c2ccccc2Cl)nc1CSc1nc2c(c(=O)[nH]1)CCCC2`, the inhibition is 19.1%.
Take `CCS(=O)(=O)C1=NN2C(=N)/C(=C\c3ccc(OCCOc4cccc(OC)c4)c(OC)c3)C(=O)N=C2S1`: the inhibition was -32.8%.
The same measure for `CCOc1cc(/C=C2\CCC/C(=C\c3cc(Cl)c(O)c(OCC)c3)C2=O)cc(Cl)c1O`: 87.7% (active); for `C/C(=N\NC(=O)c1ccc2c(c1)OCCO2)c1ccccc1`: 14%.
As for `CCn1ccnc1CN1CCCC(C(=O)c2ccc3cc(OC)ccc3c2)C1` (centres undefined), the figure is 39.3%.
The same measure for `CCCN(CCC)S(=O)(=O)c1ccc(C(=O)Nc2nnc(-c3cc(OC)cc(OC)c3)o2)cc1`: 68.9% (active).
Take `CC(C)=CCc1c(O)cc2oc3c(CC=C(C)C)c(O)c(O)c(CC=C(C)C)c3c(=O)c2c1O`: the inhibition is 15.6%.
As for `COc1ccccc1-c1cc(C(F)(F)F)nc(S(=O)(=O)CCCC(=O)N2CCCCC2C)n1` (centres undefined), the figure is 66.8% (active); as for `CCN1/C(=C/c2cc[n+](C)cc2)C=Cc2cc(C)ccc21`, 66% (active); as for `CCSc1nc2c(c(=O)[nH]c(=O)n2C)n1C/C=C(/C)Cl`, 11.6%.
Regarding `Cc1ccc(NS(=O)(=O)c2cc(NC(=O)c3ccc4c(c3)NC(=O)CS4)ccc2C)c(C)c1`, the inhibition is 3.2%.
As for `Cc1ccccc1NC1=C/C(=N\S(=O)(=O)c2cccs2)c2ccccc2C1=O`, the figure is 108% (active); as for `CC(C)NC(=O)c1ccc(Sc2ccccc2)c([N+](=O)[O-])c1`, 16.7%.
As for `COc1ccc(-c2csc3ncnc(NCCN4CCOCC4)c23)cc1`, the inhibition is 89.9% (active).
As for `COc1cc(NC(=O)c2cccs2)c(C(=O)OCC(=O)c2cc(C)n(-c3ccccc3)c2C)cc1OC`, the inhibition was 41.1%.
As for `COc1ccccc1N1CCN(C(=O)C2CCCN(S(=O)(=O)c3ccc4c(c3)oc(=O)n4C)C2)CC1` (centres undefined), the figure is 19.5%; as for `COC(=O)c1ccccc1NC1=C/C(=N\S(=O)(=O)c2ccc(C(=O)O)cc2)c2ccccc2C1=O`, 106% (active); as for `O=C(NCC1CCN(Cc2ccc(Cl)cc2)CC1)C1CCCN(c2ncnc3c2nc2n3CCCCC2)C1` (centres undefined), 57.9% (active).
The same measure for `O=C(c1ccc(Cn2c(=S)[nH]c3cc4c(cc3c2=O)OCO4)cc1)N1CCN(c2ncccn2)CC1`: 59.2% (active); for `Cc1noc2ncnc(Oc3ccc(Cl)cc3Cl)c12`: -0.2%.
The same measure for `COc1ccc(C)cc1NC(=O)CSc1ccc(-c2ccccn2)nn1`: 82.9% (active).
Regarding `CC(=O)Nc1nc(C)c(-c2csc(Nc3ccc(O)cc3)n2)s1`, the inhibition was 58.5% (active).
Consider `Cc1c(C(C)NC(=O)c2cc(COc3cccc4cnccc34)on2)cnn1C` (centres undefined), for which the inhibition is 53.8% (active).
Turning to `CCCCCCCCn1c2c(c(=N)c3ccccc31)CCC2`, the inhibition was 74.7% (active).
As for `Cc1ccc(C(=O)O/N=C(\N)c2ccccn2)c(C)c1`, the inhibition is 61.4% (active).
As for `COc1ccc(-c2csc3nc(-c4ccccc4)oc(=O)c23)cc1OC`, the figure is -3.3%; as for `Cc1ccc(NC(=O)Nc2nnc(-c3ccncc3)s2)cc1`, 27.4%.
As for `COc1ccc2cc3cc(C(=O)NCCc4ccc(OC)c(OC)c4)oc3nc2c1`, the figure is -4.4%; as for `COc1ccc(NC(=O)Nc2nnc(-c3ccncc3)s2)cc1`, 30%; as for `CN(C)/C=C/C(=O)c1ccc2noc(-c3ccccc3)c2c1`, 30.4%.

(Values after PubChem BioAssay AID1852 (Sanford-Burnham Center for Chemical Genomics, 2009).)
